Measurements published in PubChem BioAssay (NCI).
This is part of a sample that, as a whole, favours compounds with a hit. Of some 83,000 tested, about 20% had one in any assay.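 Assay: single dose, 48 h. Readout: percent growth (0 = no net growth; negative = cell death). Active: <10.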 Unmarked numbers belong to inactive results. Active and inactive are the calls of the source.

test system: HL-60(TB) leukemia; assay: NCI-60 one-dose screen, 48 h (100 = growth as untreated, 0 = no growth, -100 = all killed); settings: 10 µM unless noted

| Compound | growth |
| --- | --- |
| COc1cccc(NC(=O)c2cccc(C3CCc4c(cc(OC)c(OC)c4OC)O3)c2)c1 (stereo not given) | 44.2% |
| C=CCn1c(SCC(=O)Nc2ccc(C(=O)/C=C/c3ccc(Cl)cc3)cc2)nnc1-c1ccccc1 | 80.9% |
| COc1cc(/C=C/C(=O)c2c(C)[n+]([O-])c3ccccc3[n+]2[O-])ccc1O | 102% |
| CCN(CC)c1cc(C)c(Cc2c(OC)ccc3ccccc23)cc1C | 82.2% |
| COc1ccccc1N1C(=O)/C(=C/C2=Cc3ccccc3OC2)SC1=S | 92.9% |
| c1csc(-c2cnc3nonc3n2)c1 | 1.96% (active) |
| C/C(=N\NC(=O)CSc1nc2ccccc2c(=O)n1CCc1ccc(S(N)(=O)=O)cc1)c1ccc(Br)cc1 | 66.3% |
| CCOC(=O)/C(=C\c1ccc(-c2ccccc2)cc1)C(C)=O | 93.7% |
| S=C(Cc1ccccc1)N1CCN(c2ccccc2Cl)CC1 | 92.1% |
| C=C1C(=O)O[C@H]2[C@H]1CC/C(Cn1cc(CNCCc3c[nH]c4ccc(Cl)cc34)nn1)=C\CC[C@@]1(C)O[C@@H]21 | -55.2% (active) |
